This passage reports composite z-score results from PubChem BioAssay.

The test system of the assay is Human papillomavirus type 1a E7 protein (residues 1-88). The assay is described as follows: HPV1a E7 small-molecule binders, primary screen, biochemical, small-molecule microarray, residues 1-88, 635 nm (AID 1129). The settings on record: small-molecule microarray binding, fluorescence 635 nm; higher = more signal.
The compound `CSCC[C@@H]1NC(=O)CC=C[C@@H](C)COC(=O)[C@H](C)COC1=O` returned a composite z-score of -1.34. Take `CC1(C)O[C@H]2O[C@H]([C@H](O)CON=C3[C@H]4CCn5c(=O)n(-c6ccccc6)c(=O)n5[C@H]4[C@H](O)[C@@H]4O[C@H]34)[C@H](O)[C@H]2O1`: the composite z-score is -0.282. Then `COc1cccc([C@H]2Oc3ccc(OC)cc3C(=NO[C@@H](C)c3cc(-c4c(C)cc(C)cc4C)no3)[C@@H]2O)c1`, with -0.358; and `CC(=O)OC[C@H]1O[C@H](C#CCCc2ccccc2)C=C[C@@H]1OC(C)=O`, with -0.417. Then `CC(C)=CCCC(C)=CCON=C1C[C@@H](O)[C@@H](O)[C@@H]2[C@@H]3C(=O)N(C4CCCCC4)C(=O)[C@@H]3CC[C@H]12`, with 0.573. On to `COC(=O)[C@H](C)NC(=O)CCC1CC(OC(=O)NCc2ccc3c(c2)OCO3)CC2(CCCC(COC(=O)NCCc3ccc(Cl)cc3)O2)O1` (stereo partly specified), for which the composite z-score amounted to 0.377. With `COC(=O)[C@H](C)NC(=O)CCC1CC(OC(=O)NCCc2ccc(F)cc2)CC2(CCCC(COC(=O)NCC3CCCCC3)O2)O1` (stereo partly specified), the composite z-score came to 1.19. Then `CCN1C(=O)[C@H]2[C@H]3[C@H](O)[C@H](O)CC(=NO[C@H](C)c4cn([C@H](CO)Cc5ccccc5)nn4)[C@@H]3CC[C@H]2C1=O`, with 1.07; and `CCN1C(C)=C(C(=O)OC)[C@@H](c2ccccc2)N2C(=O)[C@](O)(C(=O)OC)CC(C(C)=O)=C12`, with 0.127. As for `C=CC[C@@H]1C=C[C@H](ON=C(C)CCN2CCCCc3nc(C)c(C)cc32)[C@@H](CO)O1`, the composite z-score was -0.0192. In turn, `CC(C)=NOC(C)CN1CCCCc2nc(C)c(C)cc21` (stereo unspecified) came in with a composite z-score of -0.368. With `CCOC(=O)[C@H](Cc1ccccc1)NC(=O)CCC1CC(OC(=O)NCCc2ccc(F)cc2)CC2(CCCC(COC(=O)NCCOc3ccccc3)O2)O1` (stereo partly specified) the figure was 1.18; with `Cc1ccc(S(=O)(=O)N[C@@H]2COC(=O)CC=C[C@@H](C)[C@H](NS(=O)(=O)c3ccc(C)cc3)COC(=O)[C@H](C)NC(=O)CC=C[C@H]2C)cc1`, -0.676; with `CCOC(=O)CCN1C(=O)[C@H]2[C@H]3[C@H](O)[C@H](O)CC(=NOCC(C)C)[C@@H]3CC[C@H]2C1=O`, -0.263.

Compound `CC(=O)OC[C@H]1O[C@H](CCON=C(C)CCN2CCCc3nc(C)c(C)cc32)C=C[C@@H]1OC(C)=O` had a composite z-score of 1.14. In the case of `Cc1cc2c(nc1C)CCCCN2CC(O)CN1CCCc2nc(-c3ccc(Br)cc3)ccc21` (stereo unspecified), the composite z-score was determined as 0.582. The compound `CC(C)(C)N1C(=O)[C@H]2[C@@H]3C(=CC[C@H]2C1=O)C(=O)[C@H]1O[C@H]1[C@H]3O` came in with a composite z-score of -0.137.

`CC(CCN1CCCc2nc(C)c(C)cc21)=NOC[C@@H](C)[C@H](OCc1ccccc1)C(C)C` returned a composite z-score of -0.703. With `CON=C(C)CCC(=O)OC[C@H]1O[C@H](C#Cc2ccccc2)C=C[C@@H]1Oc1ccc(C)cc1` the figure was 0.54; with `C[C@@H]1CC[C@@H](C(=O)O)N[C@H]1c1cccc(N2CCOCC2)c1`, 0.827; with `O=C1C2=CC[C@H]3C(=O)N(C4CCCCC4)C(=O)[C@H]3[C@H]2[C@H](O)[C@@H]2O[C@H]12`, -0.958. The compound `CCOC(=O)[C@H](Cc1ccccc1)NC(=O)CCC1CC(OC(=O)NCCc2ccc(F)cc2)CC2(CCCC(COC(=O)NCc3cccc(C(F)(F)F)c3)O2)O1` (stereo partly specified) yielded a composite z-score of 1.16. With `O=C1[C@H]2[C@H]3[C@H](O)[C@H](O)CC(=NO[C@@H]4O[C@H](CO)[C@@H](O)[C@H](O)[C@H]4O)[C@H]3CC[C@H]2C(=O)N1C[C@@H]1CCCO1` the figure was -0.178; with `CC(CCC(=O)OC[C@H]1O[C@H](C#Cc2ccccc2)C=C[C@@H]1Oc1ccc(C)cc1)=NOC[C@@H](C)[C@H](OCc1ccccc1)C(C)C`, -0.849; with `C[C@@H]1CC[C@H]2C(=O)OC(Cc3ccccc3)CN2[C@H]1c1ccc(Br)cc1` (stereo partly specified), 0.238. `COC(=O)CC=C[C@@H](C)[C@@H](C=NOC[C@@H](O)COCc1ccco1)OC` yielded a composite z-score of -0.464.

`CCc1cc2c(nc1CC)CCN(CCC(C)=NOC[C@@H](C)[C@H](OCc1ccccc1)C(C)C)C2` gave a composite z-score of -0.684. In turn, `O=C1C2=CC[C@H]3C(=O)N(C[C@@H]4CCCO4)C(=O)[C@H]3[C@H]2[C@H](O)[C@@H]2O[C@H]12` showed a composite z-score of 0.611. `CCOC(=O)CCN1C(=O)[C@H]2[C@H]3[C@H](O)[C@H](O)CC(=NNC(=O)OCC)[C@H]3CC[C@H]2C1=O` displayed a composite z-score of -0.113. Take `COc1ccc2c(c1)O[C@@H](c1cccc(C(F)(F)F)c1)[C@H](O)C2=O`: the composite z-score is 0.584. For the compound `COC(=O)CC=C[C@@H](C)[C@@H](C=NOC(C)CN1CCCCc2nc(C)c(C)cc21)NS(=O)(=O)c1ccc(C)cc1` (stereo partly specified), the composite z-score was determined as 0.156.

Consider `CCOC(=O)[C@H](Cc1ccccc1)NC(=O)CCC1CC(OC(=O)NCc2cccc3ccccc23)CC2(CCCC(COC(=O)NCCc3ccccc3OC)O2)O1` (stereo partly specified), for which the composite z-score came to 0.79. For `O=C1C=C[C@@H](O)[C@@H]2[C@@H]3C(=O)N(c4cccc(Oc5ccccc5)c4)C(=O)[C@@H]3CC[C@@H]12`, the composite z-score came to 0.548. For the compound `O=C1C=C[C@@H](O)[C@@H]2[C@@H]3C(=O)N(Cc4ccccc4)C(=O)[C@@H]3CC[C@@H]12`, the composite z-score was 0.673.

In turn, `COC(=O)[C@H](C)NC(=O)CCC1CC(OC(=O)NCc2ccc3c(c2)OCO3)CC2(CCCC(COC(=O)NCc3ccccc3)O2)O1` (stereo partly specified) displayed a composite z-score of 0.938.

`COc1ccc(COC(=O)NN=C2C[C@@H](O)[C@@H](O)[C@@H]3[C@@H]4C(=O)N(C(C)(C)C)C(=O)[C@@H]4CC[C@@H]23)cc1` registered a composite z-score of 0.656.
